Screening results (PubChem BioAssay)
Rows were chosen to be rich in hits. Some 17% of all compounds tested hit in one or more screens of this group.
HT1080-NT tox – kills 2HG-producing HT-1080-NT fibrosarcoma cells | HT-1080-NT fibrosarcoma viability, CellTiter-Glo ATP luminescence, 48 h | Potency, µM (top dose mostly 46.1 µM), hits mostly cytotoxic | 1.6% of 360,000 active;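 also: NT is the 2HG producing partner of a matched IDH1 knockdown line; nearly all actives have a fitted effect of over 55% in size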
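HT-1080-NT fibrosarcoma cells (2HG-overproducing), 750 cells/well in RPMI with 5% FBS, dosed after 2 h and incubated 48 h at 37C. CellTiter-Glo luminescence normalized to DMSO and no-cell wells; concentration-response curves fitted and classed.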
HepG2 viability – counter-screen for TGF-b inhibitors: cytotoxicity in HepG2 cells | HepG2 CAGA-GFP viability, ATP luminescence, 18 h | Potency, µM (top dose mostly 46.1 µM), most hits filed as cytotoxic | 0.76% of 410,000 active | AID 588856
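HepG2 CAGA-GFP cells (1000/well, DMEM with 1% FBS) received compound, then TGF-beta at 500 pg/mL final, and were incubated 18 hours at 37 degrees C. Viability was read by CellTiter-Glo luminescence. Media-only wells were set as complete cell-killing and DMSO as no toxicity.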
TGFb inhibitor – TGF-b pathway inhibition; 1.2% of 410,000 active; HepG2 CAGA-GFP TGF-b/SMAD3 reporter, GFP fluorescence, 18 h; TGF-beta stimulated, 500 pg/mL final; Potency, µM (series often up to 46.1 µM), hits mostly inhibitors; AID 588855; also: nearly all actives have a fitted effect of over 65% in size
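Inhibition was scored as loss of TGF-beta-induced (500 pg/mL final, 18 hours, 37 degrees C) GFP in HEPG2 cells carrying a CAGA-GFP reporter, in DMEM with 1% FBS. Well GFP was summed per cell; Activity was normalised to unstimulated and stimulated DMSO wells, then concentration-response fitting.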
HT1080 IDH1KD tx – HT-1080 IDH1 knockdown cell toxicity (counter line); HT-1080 IDH1 knockdown viability, ATP luminescence, 48 h; 2% of 360,000 active; Potency, µM (highest dose often 46.1 µM), actives largely listed as cytotoxic; AID 686971
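Viability of IDH1-knockdown HT-1080 fibrosarcoma cells was assessed by CellTiter-Glo after 48 h at 37 °C with titrated compound; concentration-effect curves were classified by fit quality and response size.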
DT40 TDP1 no CPT – qHTS for Inhibitors of human tyrosyl-DNA phosphodiesterase 1 (TDP1): qHTS in cells in absence of CPT. DT40 Tdp1-/- hTDP1 cells, no CPT, ATP luminescence, 48 h. Potency, µM (top dose mostly 46.2 µM), most hits filed as inhibitors. 15% of 420,000 active. AID 686978, 2013; also: nearly all actives have a fitted effect of over 55% in size
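Luminescent ATP content (CellTiter-Glo) served as the growth readout. Knockout chicken DT40 cells expressing human TDP1 were exposed to compounds without camptothecin for a minimum 48 hr at 37 °C.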
TDP1 cell CPT – DT40-hTDP1 cell growth loss with CPT | 12% of 420,000 active | Potency, µM (top dose mostly 46.2 µM), usual class: inhibitors | chicken DT40 Tdp1-/-;hTDP1 cells + 20 nM CPT, ATP luminescence, 48 h | AID 686979; also: nearly all actives have a fitted effect of over 55% in size
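Chicken DT40 Tdp1-/- cells stably complemented with human TDP1 were seeded at 400 cells/well in medium containing 20 nM camptothecin, exposed to pin-transferred compounds, and grown at 37 °C for at least 48 hr. Viability was read as ATP luminescence.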
Of the large screens only hits and unclear results are named; the others gave an inactive call. Calls follow the shape of the dose curve; as a rule, active = well fitted curve in the direction sought with a large enough effect; inconclusive = small, poorly fitted or top-dose-only effect, or another doubt; inactive = no such curve, though single readings can be large; an effect the other way counts as inactive or inconclusive.

O=C(COC(=O)C1C2CC3OC(=O)C1C3C2)Nc1cccc(Cl)c1 (stereo unspecified)	none
Cc1ccc(Oc2cc([N+](=O)[O-])cc3c2C(=O)Nc2ccccc2O3)cc1	HT1080-NT tox inconclusive, DT40 TDP1 no CPT 15µM, TDP1 cell CPT inconclusive
CCOc1ccc(C(=O)N/N=C(/C)C2C(=O)c3ccccc3C2=O)cc1	DT40 TDP1 no CPT 0.651µM, TDP1 cell CPT 0.581µM
O=C(Nc1ccncc1)c1cccc(S(=O)(=O)N2CCc3ccccc32)c1	HT1080 IDH1KD tx inconclusive, DT40 TDP1 no CPT 6.5µM, TDP1 cell CPT 5.8µM
CN(Cc1cccc(F)c1)C(=O)c1ccc(NS(=O)(=O)c2ccc3[nH]c(=O)[nH]c3c2)cc1	HepG2 viability 0.28µM
CCOC(=O)C1=C(C)N=c2s/c(=C\c3ccc(OCC(=O)O)cc3)c(=O)n2C1c1ccccc1OC (stereo unspecified)	none
CCc1ccc(-c2nnn(CC(=O)N(C3CCCC3)C3CCS(=O)(=O)C3)n2)cc1 (stereo unspecified)	none
COc1ccc(-c2oc3ncn4nc(-c5cccc(C)c5)nc4c3c2-c2ccc(OC)cc2)cc1	none (no result: HT1080-NT tox, HT1080 IDH1KD tx)
C[C@@H](C(=O)NCc1ccccc1)[C@@H]1C[C@@]1(C)[C@@H](NC(=O)OCc1ccccc1)c1ccccc1	DT40 TDP1 no CPT inconclusive, TDP1 cell CPT 16µM
Cc1cc(C)c2c(=O)n3c(nc2c1)C(CC(C)C)NC(=O)c1cccnc1-3 (stereo unspecified)	TGFb inhibitor inconclusive, DT40 TDP1 no CPT 23µM, TDP1 cell CPT inconclusive
CC(C)(C)OC(=O)[C@H](Cc1ccccc1)NC(=O)c1nc[nH]c1C(=O)NCCCCCN	DT40 TDP1 no CPT inconclusive
COc1ccc(Nc2nc(-c3sc(C)nc3C)cs2)cc1	HT1080-NT tox 5.2µM, TGFb inhibitor inconclusive, HT1080 IDH1KD tx 3.7µM, DT40 TDP1 no CPT 1.2µM, TDP1 cell CPT 1.2µM
C(#Cc1ccccc1)C[N+]1(CC#Cc2cccc3ccccc23)CCCC1	HT1080-NT tox inconclusive, TGFb inhibitor inconclusive, HT1080 IDH1KD tx inconclusive, DT40 TDP1 no CPT 0.058µM, TDP1 cell CPT 0.65µM
Cc1nc2c(nnn2Cc2ccccc2)c(=O)[nH]1	DT40 TDP1 no CPT inconclusive, TDP1 cell CPT 23µM
O=S(=O)(NCC(c1ccc2c(c1)OCO2)N1CCOCC1)c1ccccc1 (stereo unspecified)	none
Cc1nc2ccccn2c(=O)c1NC(=O)c1ccc2c(c1)OCO2	none
CCNC(=O)C1(C)CCN(C(=O)c2ccc3ccccc3c2)C1 (stereo unspecified)	none
COc1cccc(CNC(=O)Cn2c(=O)oc3cc(S(=O)(=O)N4CCCC4)ccc32)c1	DT40 TDP1 no CPT 23µM, TDP1 cell CPT inconclusive (no result: HT1080-NT tox, HT1080 IDH1KD tx)
Cc1cc(/C([O-])=C(/C(=S)Nc2ccccc2)[n+]2ccccc2)c(C)n1-c1ccccc1	DT40 TDP1 no CPT inconclusive, TDP1 cell CPT inconclusive
N#Cc1nc(-c2ccccc2)cc(-c2ccccc2)n1	DT40 TDP1 no CPT inconclusive, TDP1 cell CPT inconclusive (no result: HepG2 viability, TGFb inhibitor)
C=CCn1c(=O)c(C(=O)Nc2ncccc2C)c(O)c2ccccc21	HT1080-NT tox inconclusive, HT1080 IDH1KD tx inconclusive
COc1cc(NC(=O)Cn2c(=O)oc3cc(S(=O)(=O)N4CCCCCC4)ccc32)cc(OC)c1	TGFb inhibitor inconclusive, DT40 TDP1 no CPT 21µM, TDP1 cell CPT 15µM (no result: HT1080-NT tox, HT1080 IDH1KD tx)
CC(=O)c1c(C)[nH]c(C(=O)COc2cc(C)cc(C)c2)c1C	HT1080 IDH1KD tx inconclusive, DT40 TDP1 no CPT 16µM, TDP1 cell CPT inconclusive
CCC(C)NC(=O)CSc1nc2cc(S(=O)(=O)N3CCOCC3)ccc2n1CC (stereo unspecified)	none
Cc1ccc(C2=NN(C(=O)CSc3nccn3C)C(c3ccco3)C2)cc1 (stereo unspecified)	HT1080-NT tox 18.4µM, HT1080 IDH1KD tx 14.6µM, DT40 TDP1 no CPT 20.6µM, TDP1 cell CPT 20.6µM
O=C(CSc1ccccc1)Nc1nc2ccccc2[nH]1	HT1080-NT tox 12µM, HT1080 IDH1KD tx inconclusive, DT40 TDP1 no CPT 21µM, TDP1 cell CPT inconclusive
CCN(C(=O)c1cc2c(=O)n3cccc(C)c3nc2n1CCCOC)C1CCCCC1	DT40 TDP1 no CPT 16µM, TDP1 cell CPT 21µM
O=C(Nc1cccc(S(=O)(=O)Nc2ccc(SC(F)F)cc2)c1)C1CCC1	HT1080-NT tox 15µM, DT40 TDP1 no CPT inconclusive, TDP1 cell CPT inconclusive
CCCn1c(N)cc(=O)n(CCC)c1=O	none
Cn1nnnc1Sc1ncnc2scc(-c3cccc4c3sc3ccccc34)c12	TGFb inhibitor 10µM (no result: HT1080-NT tox, HT1080 IDH1KD tx, DT40 TDP1 no CPT, TDP1 cell CPT)
CN(CC(=O)Nc1ccccc1Cl)C(=O)CSc1nnc(N)s1	none
CSc1nsc(SCC(=O)NCc2ccc(C)cc2)n1	none
CCCCC1S/C(=N/N=C/c2ccco2)NC1=O (stereo unspecified)	DT40 TDP1 no CPT inconclusive, TDP1 cell CPT 16.4µM
CCC(C(=O)OCC(=O)c1ccc2c(c1)NC(=O)CO2)c1ccccc1 (stereo unspecified)	DT40 TDP1 no CPT 21µM
C[C@@H](NC(=O)c1[nH]cnc1C(=O)Nc1ccccc1)c1ccccc1	TGFb inhibitor 14µM, DT40 TDP1 no CPT inconclusive, TDP1 cell CPT inconclusive
CCCC(=O)N1CCC1(C)C(=O)NS(=O)(=O)c1ccc(OC)cc1 (stereo unspecified)	TDP1 cell CPT inconclusive
O=C1/C(=C/c2ccncc2)SC(=S)N1Cc1ccccc1	HT1080-NT tox 23µM, TGFb inhibitor inconclusive, HT1080 IDH1KD tx 18µM, DT40 TDP1 no CPT 16µM, TDP1 cell CPT inconclusive
CC(C(=O)NCc1ccc(F)cc1)n1ccc2cc(S(=O)(=O)N3CCCC3)ccc21 (stereo unspecified)	DT40 TDP1 no CPT inconclusive, TDP1 cell CPT inconclusive
